# USP30 inh: inhibitors of human USP30 deubiquitinase. AID 1645860. purified USP30, Ub-rhodamine cleavage fluorescence. hit rate 5.3% among 47,000. Q70CQ3. inhibition, % at 25 µM
# USP8 block: human USP8 deubiquitinase inhibition; purified USP8, Ub-rhodamine cleavage fluorescence, 30 min; AID 1645853; hit rate 4.2% among 47,000; inhibition, % at 20 µM; P40818
# USP28 inh: blocks human USP28 ubiquitin-rhodamine cleavage. purified USP28, Ub-rhodamine cleavage fluorescence, 30 min. inhibition, % at 25 µM. hit rate 3% among 47,000. AID 1645857
# Target sequence (Q96RU2 whole entry, looked up): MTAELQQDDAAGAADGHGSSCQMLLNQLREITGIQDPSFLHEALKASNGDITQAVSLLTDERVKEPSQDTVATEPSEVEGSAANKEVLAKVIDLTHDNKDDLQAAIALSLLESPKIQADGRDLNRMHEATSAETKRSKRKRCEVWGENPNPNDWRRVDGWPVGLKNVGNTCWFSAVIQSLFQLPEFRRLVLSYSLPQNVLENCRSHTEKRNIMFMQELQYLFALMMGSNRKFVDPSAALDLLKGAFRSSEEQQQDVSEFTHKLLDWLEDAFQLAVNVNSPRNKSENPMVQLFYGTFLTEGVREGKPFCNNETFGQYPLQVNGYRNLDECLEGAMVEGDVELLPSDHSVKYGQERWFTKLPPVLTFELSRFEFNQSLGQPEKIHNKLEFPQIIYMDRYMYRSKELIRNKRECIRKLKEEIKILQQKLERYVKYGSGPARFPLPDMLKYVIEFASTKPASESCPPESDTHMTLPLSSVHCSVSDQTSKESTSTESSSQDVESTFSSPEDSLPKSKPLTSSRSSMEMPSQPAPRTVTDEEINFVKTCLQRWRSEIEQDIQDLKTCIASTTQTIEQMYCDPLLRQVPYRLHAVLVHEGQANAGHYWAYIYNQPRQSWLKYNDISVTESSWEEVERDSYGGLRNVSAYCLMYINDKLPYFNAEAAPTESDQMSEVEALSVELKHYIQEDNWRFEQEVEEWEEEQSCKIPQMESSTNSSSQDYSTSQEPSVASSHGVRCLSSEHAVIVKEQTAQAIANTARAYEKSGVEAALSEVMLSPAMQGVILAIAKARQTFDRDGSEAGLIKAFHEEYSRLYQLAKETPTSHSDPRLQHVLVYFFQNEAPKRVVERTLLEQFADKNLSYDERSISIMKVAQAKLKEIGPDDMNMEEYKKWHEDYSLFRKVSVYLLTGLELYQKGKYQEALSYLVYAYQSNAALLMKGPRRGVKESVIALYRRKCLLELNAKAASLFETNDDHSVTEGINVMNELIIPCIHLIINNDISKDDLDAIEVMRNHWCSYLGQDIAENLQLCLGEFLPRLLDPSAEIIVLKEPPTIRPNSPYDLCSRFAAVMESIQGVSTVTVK
# USP17 block: inhibitors of human USP17 deubiquitinase. purified USP17, Ub-rhodamine cleavage fluorescence, 3 h. inhibition, % at 50 µM. hit rate 6.5% among 47,000
# An asterisk follows results filed as active; i = inactive; x = no result shown. Sampled rows, rich in hits. Any-hit rate of the full collection: about 14%. Rule as the data show it: active = inhibition above about 30%; inactive = the rest.
SMILES,USP30 inh,USP8 block,USP28 inh,USP17 block
COc1ccc(Cn2c(=O)[nH]c3cc(C(=O)NCCCN4CCN(c5cccc(Cl)c5)CC4)ccc3c2=O)cc1,46.2*,83.0*,11.5,50.6*
O=C(Nc1cc(=O)[nH]c2nc(Cc3ccccc3)nn12)c1ccco1,-241.7,48.4*,-70.2,-124.7
Cc1ncsc1C(=O)N1CCc2c(nc(N3CCC(C)CC3)[nH]c2=O)C1,-13.8,-4.9,-3.8,-12.8
COc1cc(OC)cc(C(=O)Nc2cccc(N3CCCC3=O)c2)c1,-0.6,-11.7,28.7,4.5
Cc1ccc(NC(=O)c2cc3c(s2)-c2ccccc2OC3)c(Cl)c1,41.4*,27.6,13.9,26.6
CCC(=O)Nc1cc(=O)[nH]c2nc(-c3ccc(OC)cc3)nn12,-105.8,14.6,4.7,6.6
COc1ccc2c(c1)CCc1c-2n[nH]c1C(=O)N1CCC(C(N)=O)CC1,30.3*,-24.4,8.5,24.4
CSc1ccc(C(=O)NCc2ccc(-c3ccc(F)cc3)o2)cc1,-48.3,16.2,18.9,5.1
CCOc1ccc2c(c1)c(=O)c(C(=O)c1ccc(C)cc1)cn2CC(=O)Nc1ccc(OC)c(OC)c1,70.4*,86.6*,40.2*,36.2*
CN1CCC(Nc2nc(-c3ccncc3)nc3c2CCC3)CC1,-3.2,1.6,-4.7,-11.5
CCc1csc(-c2cn(CC(=O)Nc3cccc(C)c3C)cn2)n1,57.8*,-27.5,20.5,50.9*
O=c1ccc(-c2noc(-c3cccc4[nH]ccc34)n2)c[nH]1,-275.0,-27.5,-53.3,-8.6
Cc1cc(C)c(C#N)c(N2CCN(S(=O)(=O)Cc3ccccc3)CC2)n1,22.4,1.2,3.1,45.3*
CCCc1cc(C(=O)N2C[C@@H]3OCC(=O)N(CCc4ccccc4)[C@H]3C2)n(C)n1,6.4,-2.1,1.4,5.5
CSc1cccc(NC(=O)C2C3C=CC4(O3)C2C(=O)N(C2CCCCC2)C4C(=O)NC2CCCCC2)c1 (stereo not given),7.1,-20.5,3.0,12.3
O=C(OCc1cnc(Cl)s1)c1ccc([N+](=O)[O-])cc1,3.3,-132.4,40.5*,-3.3
C=C1CCC[C@]2(C)C[C@H]3OC(=O)C(CN4CCC(C(=O)OCC)CC4)[C@H]3CC12 (stereo not given in full),4.5,-0.4,-1.1,-2.3
Cn1cc(CCC(=O)N(C2CCCC2)C2CCCC2)cn1,9.5,12.7,8.6,6.4
C[C@H]1CCC[C@]2(C)C[C@H]3OC(=O)C(CN4CCc5ccccc5C4)[C@H]3C=C12 (stereo not given in full),5.8,-3.6,0.2,-7.8
O=C(c1ccccc1-n1cnnn1)N1CCN(c2ccc(F)cc2)CC1,19.0,-16.9,7.8,7.9
O=C(c1cc2cn(C3CC3)cc2s1)N1CCCN(c2ncccn2)CC1,-77.9,82.9*,-16.9,27.7
O=C1N(Cc2cccc(Cl)c2)CCN1c1ccc(F)cc1F,8.6,1.2,47.8*,0.0
COc1cccc(/C=C/C(=O)Nc2ccc(C)c(Cl)c2)c1,40.1*,31.6*,64.8*,26.0
CCCCOC(=O)c1c(C)oc2c1cc(NS(=O)(=O)c1ccc(CC)cc1)c1ccccc12,-51.4,44.8*,-5.0,14.3
CC1CCN(Cc2nc(-c3ccc(N4CCCCC4)nc3)no2)CC1,2.2,15.2,8.0,9.0
SMILES,USP30 inh,USP8 block,USP28 inh,USP17 block
CC(NC(=O)c1cc([N+](=O)[O-])ccc1N1CCCCC1)C12CC3CC(CC(C3)C1)C2 (stereo not given),-16.0,1.7,-3.5,-0.1
CC1=C(c2ccc(F)cc2)S(=O)(=O)N=C1Nc1ccc(Cl)cc1,0.1,0.4,5.2,55.7*
COC(=O)c1ccc(N2CCN(C(=O)c3ccccc3)CC2)c(NC(=O)COc2ccccc2Cl)c1,33.0*,7.5,8.7,39.2*
CCn1cc(CNC(=O)c2ccc(C)s2)cn1,0.8,-0.9,15.8,2.0
Cc1cccc(NC(=O)c2ccc3noc(-c4ccc(F)cc4)c3c2)c1,-41.5,-7.9,-21.2,-16.9
Nc1c(C(=O)NCCc2ccccc2)nnn1-c1ccc(F)cc1,8.6,4.6,2.9,61.4*
CC(=O)Nc1ccc(S(=O)(=O)N2CCC(C(=O)NCCc3ccc(Cl)cc3)CC2)cc1,33.9*,14.1,22.2,18.1
Cn1nc(-c2ccccc2)c(COC(=O)c2ccc([N+](=O)[O-])cc2)c1Cl,11.2,4.8,-3.2,59.5*
Cc1ccc(CNC(=O)CCCc2nnc3c(=O)n(-c4cccc(F)c4)ccn23)cc1,4.8,36.2*,6.6,14.4
Cc1cc(N2CCC(c3c(C(=O)N(C)C)sc4ccccc34)C2)nc(C)n1 (stereo not given),-25.0,-6.4,-7.4,-16.8
CCOC(=O)CSc1nnc(-c2cnn(-c3ccccc3)c2N)o1,20.8,10.1,15.3,57.6*
CC(C)OC(=O)c1cc2c(ccn2-c2ccc(F)cc2)n1CC(=O)N(Cc1ccccc1)c1ccc(F)cc1,-71.5,2.6,-9.9,-9.4
CC(C)(C)C(=O)CSc1nnc(-c2ccccn2)s1,24.7,8.5,9.2,8.0
COc1cccc(C(=O)Nc2c(C(=O)N3CCOCC3)oc3ccccc23)c1,10.4,3.9,10.8,4.8

# Assay outcomes from PubChem BioAssay.
